USP28 block: inhibitors of human USP28 deubiquitinase; 3% of 47,000 active; inhibition, % at 25 µM; Ubiquitin carboxyl-terminal hydrolase 28 (Homo sapiens), Q96RU2; AID 1645857, 2021; purified USP28, Ub-rhodamine cleavage fluorescence, 30 min
USP10 inh: inhibitors of human USP10 deubiquitinase; Ubiquitin carboxyl-terminal hydrolase 10 (Homo sapiens), Q14694; purified USP10, Ub-rhodamine fluorescence, 60 min; inhibition, % at 20 µM; 1.1% of 47,000 active; AID 1645856, 2021
USP17 block: inhibitors of human USP17 deubiquitinase. Ubiquitin carboxyl-terminal hydrolase 17-like protein 5 (Homo sapiens), A8MUK1. purified USP17, Ub-rhodamine cleavage fluorescence, 3 h. inhibition, % at 50 µM. 6.5% of 47,000 active
USP30 block: inhibitors of human USP30 deubiquitinase. Ubiquitin carboxyl-terminal hydrolase 30 (Homo sapiens), Q70CQ3. purified USP30, Ub-rhodamine cleavage fluorescence. inhibition, % at 25 µM. 5.3% of 47,000 active. AID 1645860, 2021
Target sequence (Q70CQ3 whole entry, looked up): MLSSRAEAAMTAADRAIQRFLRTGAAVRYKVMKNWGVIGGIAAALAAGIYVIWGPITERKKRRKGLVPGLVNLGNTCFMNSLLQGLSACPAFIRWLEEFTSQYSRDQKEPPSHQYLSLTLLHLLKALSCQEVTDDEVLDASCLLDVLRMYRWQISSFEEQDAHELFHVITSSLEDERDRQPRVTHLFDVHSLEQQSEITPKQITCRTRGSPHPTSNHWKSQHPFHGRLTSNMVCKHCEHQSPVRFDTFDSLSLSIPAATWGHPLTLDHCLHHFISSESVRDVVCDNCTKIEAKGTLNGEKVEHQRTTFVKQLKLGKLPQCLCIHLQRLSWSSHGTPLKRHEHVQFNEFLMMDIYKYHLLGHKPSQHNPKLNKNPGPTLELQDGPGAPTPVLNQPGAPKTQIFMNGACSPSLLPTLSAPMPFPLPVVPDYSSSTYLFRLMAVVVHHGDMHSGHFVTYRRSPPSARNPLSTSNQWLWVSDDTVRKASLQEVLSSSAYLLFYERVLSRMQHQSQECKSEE
USP8 block: inhibitors of human USP8 deubiquitinase. Ubiquitin carboxyl-terminal hydrolase 8 (Homo sapiens), P40818. purified USP8, Ub-rhodamine cleavage fluorescence, 30 min. inhibition, % at 20 µM. 4.2% of 47,000 active. AID 1645853, 2021
OTUD3 block: inhibitors of human OTUD3 deubiquitinase. OTU domain-containing protein 3 (Homo sapiens), Q5T2D3. purified OTUD3, Ub-rhodamine fluorescence, 2 h. inhibition, % at 25 µM. 0.7% of 47,000 active. AID 1645858, 2021
Active calls of the source: *; i = inactive. Compounds with a hit are over-represented: about 13% of the library has one in this group of screens. Cut-off read from the data, not from the text of the source: active = inhibition above about 30%; inactive = the rest.

SMILES | USP28 block | USP10 inh | USP17 block | USP30 block | USP8 block | OTUD3 block
O=C(CCc1ccccc1)N1CCN(c2nc3c(F)cc(F)cc3s2)CC1 | 19 | 5 | 16 | 35* | 18 | 19
CC(C)(C)Nc1c(C2CCN(C(=O)C3CCC(=O)N3)CC2)nc2ccc(F)cn12 (centres undefined) | -2 | 0 | 1 | -11 | 8 | -3
CCc1ccc(NC(=O)CSc2[nH]c(=O)c(C(=O)O)cc2C#N)cc1 | 48* | -2 | 42* | 20 | 54* | 28
Cn1c2ccc(F)cc2c2ncn(Cc3ccc4c(c3)OCO4)c(=O)c21 | 15 | 4 | 27 | 28 | 32* | 9
O=C(NCc1ccccn1)C1CCN(c2cc(N3CCCCC3)ncn2)CC1 | -12 | -4 | -27 | -18 | -71 | -16
O=C(CCc1ccc(S(=O)(=O)N2CCOCC2)cc1)Nc1ccc2c(c1)OCO2 | 19 | -3 | 7 | 3 | -1 | 9
O=C(c1[nH]nc2c1CCc1ccccc1-2)N1CCC(Cc2ccccc2)CC1 | 15 | 6 | 4 | 8 | 0 | 0
O=C(NC(Cc1ccccc1)c1nc2ccccc2[nH]1)c1ccccn1 (centres undefined) | 57* | -3 | -16 | -11 | -40 | -1
O=C(/C=C/c1ccc2c(c1)OCO2)NCc1ccc2c(c1)OCO2 | 21 | 0 | 25 | 32* | -2 | 9
Cc1nc2ccccc2c2oc(C(=O)Nc3ccc4c(c3)OCCO4)cc12 | 22 | -3 | 0 | -9 | 52* | 8
COc1cc(C#N)c(NC(=NCc2ccc(F)cc2)SC)cc1OC | 35* | -1 | 53* | 48* | 14 | 8
O=C(Nc1ccccc1Cl)c1ccn(COc2ccccc2F)n1 | 29 | 5 | 66* | 57* | 35* | 20
Cc1cc(NS(=O)(=O)c2ccc(NC(=O)c3ccc(N4CCCC4)c([N+](=O)[O-])c3)cc2)no1 | 14 | 31* | 20 | -49 | -68 | 8
COc1ccc(-n2cc(C(=O)NC(C)c3ccc4c(c3)OCCO4)c3ccccc3c2=O)cc1 (centres undefined) | 25 | 2 | 22 | 36* | 11 | 7
Cc1cnc(C(=O)N2CCc3nc(C(=O)Nc4ccncc4)sc3CC2)cn1 | 0 | 1 | 5 | 6 | -1 | 1
COc1ccc(N2CCN(C(=O)CCCCCn3c(=O)[nH]c4ccccc4c3=O)CC2)cc1 | 9 | 1 | 8 | 23 | -6 | 4
O=C(Cn1cncc(C(=O)NC2CCCC2)c1=O)Nc1cccc(F)c1 | -4 | 0 | 82* | 0 | 3 | -3
Cc1ccc(C2N3CC4(C)CN2CC(c2ccccc2)(C3)C4=O)cc1 (centres undefined) | 11 | 4 | 19 | 34* | 5 | 19
CC1(C)C2CCC1(CS(=O)(=O)Nc1ccc(Cc3ccncc3)cc1)C(=O)C2 (centres undefined) | 6 | 2 | -7 | 1 | -4 | -8
Cc1cc(C)c(NC(=O)CS(=O)(=O)c2cn(CC(=O)N3CCC(C)CC3)c3ccccc23)c(C)c1 | 7 | 2 | 2 | 13 | 0 | -1
COc1ccc(NC2c3ccccc3C(=O)N2c2ccccn2)cc1 (centres undefined) | -2 | -9 | 57* | -77 | 83* | -11
CC1OC2CC(O)C1(O)C1=C2C(=O)c2c(O)c3c(c(O)c2C1=O)[C@H](C)O[C@H]1CC(=O)O[C@@H]31 (some centres undefined) | 11 | -10 | 56* | -81 | -71 | -7
O=C(Nc1ccccc1)[C@@H]1[C@@H]2C(=O)N(c3ccc([N+](=O)[O-])cc3)C(=O)[C@@H]2[C@H]2c3ccccc3C=CN12 | -118 | -5 | -145 | i | -31 | -201
CN1CCC(N[C@H]2[C@H](O)[C@H](O)C[C@@H]2c2ccccc2)CC1 | -20 | -4 | -39 | -67 | -5 | -19
Cc1cccc(-n2ncc(C(=O)N3CCc4ccccc43)c2-n2cccc2)c1 | 19 | 6 | 15 | 42* | 10 | 17
SMILES | USP28 block | USP10 inh | USP17 block | USP30 block | USP8 block | OTUD3 block
Cc1nc(-c2ccccc2)sc1C(=O)Nc1ccc2c(c1)OCCO2 | 50* | 9 | 11 | 17 | 9 | 11
O=C(CCCn1c(SCC(=O)Nc2cccc(C(F)(F)F)c2)nc2ccccc2c1=O)NCCc1ccccc1 | 14 | 13 | 24 | 35* | -13 | 10
CC(C)CCNC(=O)c1ccc2c(=O)n(C3CCCC3)c(=O)[nH]c2c1 | 11 | 9 | 3 | 18 | 34* | 8
COc1ccc2c(C)c(CC(=O)N[C@@H](CSCc3ccccc3)C(=O)O)c(=O)oc2c1OC | -1 | 2 | -7 | 0 | -2 | -3
CC(=O)N1CC2(CCN(C(=O)c3ccccn3)CC2)Nc2ccccc21 | 0 | -1 | 0 | -7 | -4 | -2
COc1cccc(NC(=O)c2oc3ccccc3c2NC(=O)COc2cccc(OC)c2)c1 | 0 | 35* | -4 | 6 | -9 | 24
CCCCn1c(=O)c(CCC(=O)OCC(=O)Nc2ccc3c(c2)OCCO3)nc2ccccc21 | 62* | 0 | -12 | -4 | -3 | 0
O=C(C1CCCC1)N1CCC(c2nc3c(nnn3Cc3c(F)cccc3Cl)c(=O)[nH]2)CC1 | -5 | 12 | -2 | 11 | -19 | -9
CC[C@@H]1CCC[C@H](C)CC[C@@H](O[C@@H]2O[C@@H](C)[C@@H](O)[C@@H](N)[C@H]2O)[C@H](CC)CCCNC1=O | 83* | 14 | 83* | 95* | 4 | 36*
O=C(CC1CCCC1)N1CCC(c2[nH]nc3nccnc23)CC1 | 12 | 15 | 22 | 19 | 11 | 11
Cc1cc(C(=O)N2CCc3nc(C(=O)NCc4ccccc4)sc3CC2)no1 | 1 | -1 | -48 | 13 | -4 | -3
O=c1[nH]c(-c2ccncc2)nc2c1CCN(Cc1ccc(Cl)cc1)C2 | 9 | 0 | 28 | 43* | 12 | 2
O=C(CC(c1cccc(F)c1)n1cccc1)N1CCN(c2ncccn2)CC1 (centres undefined) | -1 | -1 | -16 | 3 | -98 | 3
COc1ccc(Cn2c(C(=O)O)c(CNCc3ccco3)c3ccccc32)cc1 | -1 | 3 | 13 | -40 | 16 | -8
Cc1ccc(N2CCCn3c2nc2c3c(=O)n(CCCc3ccccc3)c(=O)n2C)cc1 | 1 | 9 | 0 | 14 | -22 | 6
CCOC(=O)CSc1nnc(NC(=O)c2ccc(S(=O)(=O)N(C)C)cc2)s1 | -10 | 1 | -7 | -8 | -1 | -2
Cc1cc(N2CCOCC2)n2nc(CN3CCN(CC(C)C)CC3)nc2n1 | -13 | 1 | -16 | -12 | -13 | -9
O=C(CCn1c(=S)oc2ccccc21)Nc1ccc(O)c(-c2nc3ccccc3o2)c1 | -15 | -1 | -5 | -47 | 33* | -14
CCC(C)n1nnc2cc(S(=O)(=O)N3CCC(C(=O)O)CC3)ccc21 (centres undefined) | -10 | 0 | -1 | -13 | -1 | -2
